According to PubChem BioAssay (NCI):
The panel holds about 83,000 compounds, 20% with a hit somewhere; the sample as a whole holds those more often.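 Treatment: one concentration, 48 hours, 96-well format. Scoring: percent growth, with anything below 10 considered active.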 The source made the active and inactive calls.

system: SW-620 colon; assay: NCI-60 one-dose screen, 48 h (100 = growth as untreated, 0 = no growth, -100 = all killed); conditions: 10 µM unless noted

Row | SMILES | growth
1 | OC(Cc1cccnc1)c1ccccc1 (stereo not drawn) | 100% (inactive)
2 | c1ccc2c(c1)[nH]c1c2cc[n+]2cc3c(cc12)CCCC3 | 20.7% (inactive)
3 | CC(CCC(=O)O)(NC(=O)c1ccc([N+](=O)[O-])cc1)C(=O)O (stereo not drawn) | 103% (inactive)
4 | O=Nc1ccc(O)c(=O)cc1 | -43% (active)
5 | Cn1cc(-c2csc(-c3cn(C)c4ncccc34)n2)c2cc(Br)cnc21 | 89.4% (inactive)
6 | O=C(N1CCC(CN=c2cc3n(-c4ccc(Cl)cc4)c4ccccc4nc-3cc2Nc2ccc(Cl)cc2)CC1)N1CC1 | -83% (active)
7 | COc1ccc(C2=NNC(c3cc(Cc4ccc(O)c(C5CC(c6ccc(OC)cc6)=NN5)c4)ccc3O)C2)cc1 (stereo not drawn) | 30.3% (inactive)
8 | COc1cc(C2=NN(C(C)=O)C(c3ccc(OC(C)=O)cc3OC(C)=O)O2)c(OC(C)=O)c2ccccc12 (stereo not drawn) | 30.9% (inactive)
9 | CCCCC(C#N)C(N)=O (stereo not drawn) | 111% (inactive)
10 | O=C(Cn1ccnc1)NC(c1ccccc1)c1ccccc1 | 106% (inactive)
11 | CCOC(=O)c1cc(-c2cccnc2)nc2c(Cl)cc(Cl)cc12 | 103% (inactive)
12 | CCOC(=O)c1c2c(c(C)n1Cc1ccc(OC)cc1)-c1nc(N)ncc1CC2 | 100% (inactive)
13 | CC[C@]1(O)CC2CN(CCc3c([nH]c4ccccc34)[C@@](C(=O)OC)(c3cc4c(cc3OC)N(C)[C@H]3[C@@](O)(C(=O)OC)[C@H](OC(C)=O)[C@]5(CC)C=CCN6CC[C@]43[C@@H]65)C2)C1 (stereo partly drawn) | 21.6% (inactive)
14 | Cc1cc(C(C)(C)c2cc(C)c(O)c(CN(C)C)c2)cc(CN(C)C)c1O | 92.7% (inactive)
15 | Nc1ccccc1-c1ccc([N+](=O)[O-])cc1 | 43.8% (inactive)
16 | O=C1/C(=C/c2ccc([N+](=O)[O-])o2)Oc2ccc(Cl)cc21 | -78.7% (active)
17 | O=C(C(=O)N1CCOCC1)c1ccc(OC2OC(CO)C(O)C(O)C2O)cc1 (stereo not drawn) | 105% (inactive)
18 | COc1cc2cn3c4ccc(O)cc4nc(N)c3c2cc1OC | 26.1% (inactive)
19 | CC12CCCCC1C(C(N)=O)C(=O)O2 (stereo not drawn) | 104% (inactive)

Row | SMILES | growth
20 | CC1=C(C(=O)Nc2ccccc2)C(c2ccc3c(c2)OCCO3)NC(=O)N1 (stereo not drawn) | 105% (inactive)
21 | COc1cc(C2NC(c3ccc(Cl)cc3)C(C)C(=NC(=O)c3cnccn3)C2C)cc(OC)c1OC (stereo not drawn) | 114% (inactive)
22 | Fc1ccc(-c2nnc(/C=C/c3cn(-c4ccccc4)nc3-c3ccccc3)o2)cc1 | 86.6% (inactive)
23 | Clc1ccc([C@@H]2C[C@@H]3Cc4cc(Br)c5ccccc5c4N2O3)c(Cl)c1 | 55.4% (inactive)
24 | COc1ccc(Nc2ccnc(NCCCNc3ccnc4cc(Cl)ccc34)n2)cc1 | -48.7% (active)
25 | O=C(CCc1nnc(SCc2ccccc2)s1)c1nc2ccccc2[nH]1 | 107% (inactive)
26 | O=C(CSc1nnc(Nc2ccccc2)s1)NCCc1ccc(F)cc1 | 103% (inactive)
27 | O=C1Nc2ccccc2C12Nc1cc(Cl)ccc1S2 (stereo not drawn) | 120% (inactive)
28 | Nc1nc(N)c([N+](=O)[O-])c(=O)[nH]1 | 97.4% (inactive)
29 | CC(C)C(=O)Cc1cnccn1 | 102% (inactive)
30 | CCS(=O)(=O)OCCCl | 108% (inactive)
31 | CC(O)c1nc2c(c(=O)n(C)c(=O)n2C)n1C (stereo not drawn) | 110% (inactive)
32 | NC(=O)SCC(=O)Nc1ccccc1-c1ccccc1 | 115% (inactive)
33 | Cc1c(NCc2nnc3n(Cc4ccccc4)c(=O)c4c5c(sc4n23)CCCC5)c(=O)n(-c2ccccc2)n1C | 103% (inactive)
34 | NC(N)=NC(N)=NCCCc1ccccc1 | 77.8% [100 µM] (inactive)
35 | Cn1[nH]cc(/C=N/C(N)=O)c1=O | 102% (inactive)
36 | O=C(Oc1ccc[nH]c1=O)c1cccc(Cl)c1 | 115% (inactive)
37 | Nc1nonc1-c1nc2ccccc2n1CC(=O)Nc1ccc2c(c1)COC2=O | 59.1% (inactive)

system: MCF7 breast; assay: as above; conditions: 10 µM unless noted

Row | SMILES | growth
38 | OC(Cc1cccnc1)c1ccccc1 (stereo not drawn) | 104% (inactive)
39 | CC(CCC(=O)O)(NC(=O)c1ccc([N+](=O)[O-])cc1)C(=O)O (stereo not drawn) | 107% (inactive)
40 | O=Nc1ccc(O)c(=O)cc1 | 20.9% (inactive)
41 | Cn1cc(-c2csc(-c3cn(C)c4ncccc34)n2)c2cc(Br)cnc21 | 70.2% (inactive)
42 | O=C(N1CCC(CN=c2cc3n(-c4ccc(Cl)cc4)c4ccccc4nc-3cc2Nc2ccc(Cl)cc2)CC1)N1CC1 | -71.6% (active)
43 | COc1ccc(C2=NNC(c3cc(Cc4ccc(O)c(C5CC(c6ccc(OC)cc6)=NN5)c4)ccc3O)C2)cc1 (stereo not drawn) | 26.1% (inactive)
44 | COc1cc(C2=NN(C(C)=O)C(c3ccc(OC(C)=O)cc3OC(C)=O)O2)c(OC(C)=O)c2ccccc12 (stereo not drawn) | 14.1% (inactive)
45 | CCCCC(C#N)C(N)=O (stereo not drawn) | 97.7% (inactive)
46 | O=C(Cn1ccnc1)NC(c1ccccc1)c1ccccc1 | 100% (inactive)
47 | CCOC(=O)c1cc(-c2cccnc2)nc2c(Cl)cc(Cl)cc12 | 90.5% (inactive)
48 | CCOC(=O)c1c2c(c(C)n1Cc1ccc(OC)cc1)-c1nc(N)ncc1CC2 | 106% (inactive)
49 | CC[C@]1(O)CC2CN(CCc3c([nH]c4ccccc34)[C@@](C(=O)OC)(c3cc4c(cc3OC)N(C)[C@H]3[C@@](O)(C(=O)OC)[C@H](OC(C)=O)[C@]5(CC)C=CCN6CC[C@]43[C@@H]65)C2)C1 (stereo partly drawn) | 8.22% (active)
50 | Cc1cc(C(C)(C)c2cc(C)c(O)c(CN(C)C)c2)cc(CN(C)C)c1O | 96.4% (inactive)
51 | Nc1ccccc1-c1ccc([N+](=O)[O-])cc1 | 40.1% (inactive)
52 | O=C1/C(=C/c2ccc([N+](=O)[O-])o2)Oc2ccc(Cl)cc21 | -24.6% (active)
53 | O=C(C(=O)N1CCOCC1)c1ccc(OC2OC(CO)C(O)C(O)C2O)cc1 (stereo not drawn) | 95.2% (inactive)
54 | COc1cc2cn3c4ccc(O)cc4nc(N)c3c2cc1OC | 6.3% (active)
55 | CC12CCCCC1C(C(N)=O)C(=O)O2 (stereo not drawn) | 99.3% (inactive)

Row | SMILES | growth
56 | CC1=C(C(=O)Nc2ccccc2)C(c2ccc3c(c2)OCCO3)NC(=O)N1 (stereo not drawn) | 94.7% (inactive)
57 | COc1cc(C2NC(c3ccc(Cl)cc3)C(C)C(=NC(=O)c3cnccn3)C2C)cc(OC)c1OC (stereo not drawn) | 93.1% (inactive)
58 | Fc1ccc(-c2nnc(/C=C/c3cn(-c4ccccc4)nc3-c3ccccc3)o2)cc1 | 94% (inactive)
59 | Clc1ccc([C@@H]2C[C@@H]3Cc4cc(Br)c5ccccc5c4N2O3)c(Cl)c1 | 34% (inactive)
60 | COc1ccc(Nc2ccnc(NCCCNc3ccnc4cc(Cl)ccc34)n2)cc1 | -2.74% (active)
61 | O=C(CCc1nnc(SCc2ccccc2)s1)c1nc2ccccc2[nH]1 | 92.1% (inactive)
62 | O=C(CSc1nnc(Nc2ccccc2)s1)NCCc1ccc(F)cc1 | 109% (inactive)
63 | O=C1Nc2ccccc2C12Nc1cc(Cl)ccc1S2 (stereo not drawn) | 59.7% (inactive)
64 | Nc1nc(N)c([N+](=O)[O-])c(=O)[nH]1 | 88.6% (inactive)
65 | CC(C)C(=O)Cc1cnccn1 | 103% (inactive)
66 | CCS(=O)(=O)OCCCl | 102% (inactive)
67 | CC(O)c1nc2c(c(=O)n(C)c(=O)n2C)n1C (stereo not drawn) | 102% (inactive)
68 | NC(=O)SCC(=O)Nc1ccccc1-c1ccccc1 | 94.8% (inactive)
69 | Cc1c(NCc2nnc3n(Cc4ccccc4)c(=O)c4c5c(sc4n23)CCCC5)c(=O)n(-c2ccccc2)n1C | 85.1% (inactive)
70 | NC(N)=NC(N)=NCCCc1ccccc1 | 59.2% [100 µM] (inactive)
71 | Cn1[nH]cc(/C=N/C(N)=O)c1=O | 99.6% (inactive)
72 | O=C(Oc1ccc[nH]c1=O)c1cccc(Cl)c1 | 93.9% (inactive)
73 | Nc1nonc1-c1nc2ccccc2n1CC(=O)Nc1ccc2c(c1)COC2=O | 73.8% (inactive)
